Reference: PubChem BioAssay (Tox21)
Values without a mark were called inactive. Inconclusive results are not listed. A call without a number means that no potency is given here. Activity calls are given as the source filed them. Unless noted, calls follow the shape of the dose curve; as a rule, active = well fitted curve in the direction sought with a large enough effect in the repeat runs; inconclusive = weak or mixed curves; inactive = no such curve, though single readings can be large; an effect the other way counts as inactive or inconclusive.

Columns and labels:
[1] = biological target: Thyrotropin receptor (Homo sapiens) (UniProt P16473); assay: qHTS assay to identify small molecule antagonists of the thyroid stimulating hormone receptor (TSHR) signaling pathway (AID 1259385; calls by dose curve; also: nearly all actives have a fitted effect of over 20% in size)
Method in brief: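 TSHR-HEK293 cells were plated and held 18 h at 37C/5% CO2, then given compound plus Ro20-1724 and stimulated with TSH at 1.5 ng/mL final. After 30 min at room temperature, cAMP was detected with cAMP-d2/anti-cAMP-cryptate (1 h) by fluorescence.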

[2] = qHTS assay to identify small molecule agonists of the estrogen receptor alpha (ER-alpha) signaling pathway in the presence of an antagonist - cell viability counter screen (AID 1259386);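 also: series mostly up to about 92 µM; cells exposed to compounds for 22 h at 37 °C before the viability read; nearly all actives have a fitted effect of over 30% in size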
Method in brief: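 Viability counter screen using VM7Luc4E2 (full-length ER-alpha, four ERE-luciferase). The cells were treated with compounds alongside ICI-182,780 10.0nM for 22hr, and live-cell protease fluorescence was quantified with CellTiter-Fluor.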

[3] = biological target: Progesterone receptor (Homo sapiens) (UniProt P06401); assay: qHTS assay to identify small molecule agonists of the progesterone receptor (PR) signaling pathway (AID 1346784; calls by dose curve; also: nearly all actives have a fitted effect of over 30% in size)
Method in brief: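 Fluorescence from LiveBLAzer B/G FRET substrate cleavage (2 hr, RT) reported PR activation in PR-UAS-bla HEK 293T cells treated 16 hr at 37C/5% CO2 with compounds; medium contained 2% charcoal-stripped FBS.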

[4] = biological target: Progesterone receptor (Homo sapiens) (UniProt P06401); assay: qHTS assay to identify small molecule antagonists of the progesterone receptor (PR) signaling pathway (AID 1346795; active = well fitted inhibition curve with a large enough effect in the signal ratio in the repeat runs, not every such curve was filed as active; the % refers to the signal ratio)
Method in brief: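 Fluorescence intensity measured 2 hr after adding beta-lactamase FRET substrate to PR-UAS-bla HEK293T cells that had been co-treated 16 hr with compound and 1 nM R5020 (final concentration) in 2% charcoal-stripped FBS.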

[5] = qHTS assay to identify small molecule antagonists of the progesterone receptor (PR) signaling pathway - cell viability counter screen (AID 1346798); also: series mostly up to about 92 µM; nearly all actives have a fitted effect of over 50% in size
Method in brief: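 CellTiter-Glo luminescence; PR-UAS-bla HEK293T, 3,000 cells/well; compound + R5020, 16 hr, 37C/5% CO2; 30 min RT before read.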

[6] = qHTS assay to identify small molecule agonists of the progesterone receptor (PR) signaling pathway - cell viability counter screen (AID 1346799; calls by dose curve; also: nearly all actives have a fitted effect of over 45% in size)
Method in brief: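 In parallel with the beta-lactamase readout, cytotoxicity toward PR-UAS-bla HEK293T cells was measured by CellTiter-Glo luminescence following 16 hr compound incubation in 2% charcoal-stripped FBS medium.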

[7] = qHTS assay to identify small molecule antagonists of the TGF-beta/Smad signaling pathway - cell viability counter screen (AID 1346824); also: nearly all actives have a fitted effect of over 50% in size
Method in brief: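 SBE-bla HEK 293T cells were plated overnight at 37 C, then given compounds in DMSO plus TGF-beta1 (added as 0.25 ng/mL solution) for 5 hr. After the bla read, CellTiter-Glo was added to the same wells and luminescence read after 30 min at room temperature.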

[8] = qHTS assay to identify small molecule agonists of the TGF-beta/Smad signaling pathway - cell viability counter screen (AID 1346829); also: top concentration of the series differs between compounds; nearly all actives have a fitted effect of over 45% in size
Method in brief: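 Here the cytotoxicity of library compounds is measured in SBE-bla HEK 293T cells treated for 5 hr, using CellTiter-Glo added to wells already read for the beta-lactamase reporter.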

[9] = qHTS assay to identify small molecule agonists of the TGF-beta/Smad signaling pathway (AID 1346859; active = well fitted activation curve with a large enough effect in the signal ratio in the repeat runs, not every such curve was filed as active; the % refers to the signal ratio; also: series mostly up to about 77 µM)
Method in brief: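 After overnight seeding, SBE-bla HEK 293T cells are dosed with compounds in DMSO and kept 5 hr at 37 C, 5% CO2. LiveBLAzer-type FRET substrate is then applied for 2 hr at room temperature.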

[10] = biological target: Thyrotropin-releasing hormone receptor (Homo sapiens) (UniProt P34981); assay: qHTS assay to identify small molecule antagonists of the thyrotropin-releasing hormone receptor (TRHR) signaling pathway (AID 1346877; active = well fitted inhibition curve with a large enough effect in the repeat runs, not every such curve was filed as active; also: series mostly up to about 51 µM)
Method in brief: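 Following an 18 h incubation at 37 °C and a 2 h calcium dye load, TRHR-HEK293 cells were exposed to compound (5 min, room temperature) and challenged with TRH, 1 nM final.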

[11] = biological target: Thyrotropin-releasing hormone receptor (Homo sapiens) (UniProt P34981); assay: qHTS assay to identify small molecule agonists of the thyrotropin-releasing hormone receptor (TRHR) signaling pathway (AID 1346891; calls by dose curve;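 also: HEK293 cells expressing TRHR with calcium dye readout; series mostly up to about 58 µM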)
Method in brief: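 Compounds were tested as agonists at 15 concentrations, in triplicate, on TRHR-Hek293 cells; calcium-sensitive dye fluorescence was recorded for 3 min following addition.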

[12] = Caspase-3/7 induction in HepG2 cells by small molecules, qHTS assay (AID 1346978); also: nearly all actives have a fitted effect of over 15% in size
Method in brief: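 Wild-type HepG2 cells (2,000/well) were settled 5 h at 37 C, 5% CO2, then exposed to compounds in DMSO for 17 h. Caspase-3/7 activity was read by luminescence 30 min after adding Caspase-Glo 3/7 reagent at room temperature.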

[13] = Caspase-3/7 induction in CHO-K1 cells by small molecules, qHTS assay (AID 1346980); also: nearly all actives have a fitted effect of over 15% in size
Method in brief: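 Wild-type cells were seeded at 1,500 per well and settled 5 hr at 37 C, 5% CO2, then exposed to DMSO-dissolved compounds for 17 hr. Caspase-Glo 3/7 reagent was added, and luminescence was read after 30min at room temperature.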

[14] = Caspase-3/7 induction in HepG2 cells by small molecules, qHTS cell viability counter screen (AID 1346981); also: series mostly up to about 92 µM; nearly all actives have a fitted effect of over 30% in size
Method in brief: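 Viability determined by CellTiter-Fluor fluorescence in HepG2 wells also used for the luminescent Caspase-Glo 3/7 read. Compounds were present for 16 hr at 37 C, 5% CO2 before reagent addition.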

[15] = biological target: Nuclear receptor subfamily 1 group I member 2 (Homo sapiens) (UniProt O75469); assay: Human pregnane X receptor (PXR) small molecule agonists, qHTS assay (AID 1346982); also: nearly all actives have a fitted effect of over 35% in size
Method in brief: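 Compound-induced hPXR transactivation of a CYP3A4 luciferase reporter was scored in HepG2 PXR-Luc cells over 24 hr at 37 C, 5% CO2, by luminescence.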

[16] = biological target: Cytochrome P450 2D6 (Homo sapiens) (UniProt P10635); assay: Cytochrome P450 Family 2 Subfamily D Member 6 (CYP2D6) small molecule antagonists: luciferase reporter qHTS assay (AID 1671196); also: nearly all actives have a fitted effect of over 50% in size; also: potency is read from the fitted curve at half-maximal effect
Method in brief: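 Each well received CYP2D6 with its proluciferin substrate and chemical, sat 10 min, then got NADPH regeneration solution for 1 h at room temperature. Luminescence in RLU served as the activity measure.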

[17] = Human pregnane X receptor (PXR) small molecule agonists, qHTS cell viability counter screen (AID 1346977); also: nearly all actives have a fitted effect of over 50% in size
Method in brief: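 Viability counter screen: CellTiter-Fluor signal in PXR-Luc HepG2 cells, 24hr compound exposure, 37C, 5% CO2.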

[18] = Caspase-3/7 induction in CHO-K1 cells by small molecules, qHTS cell viability counter screen (AID 1346979); also: nearly all actives have a fitted effect of over 35% in size
Method in brief: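 Viability readout by fluorescence (CellTiter-Fluor) on wild-type CHO-K1 cells exposed for 16hr at 37C and 5% CO2 to compounds delivered in DMSO; reagent incubated 1hr before reading.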

[19] = biological target: Nuclear receptor subfamily 1 group I member 2 (Rattus norvegicus) (UniProt Q9R1A7); assay: Rat pregnane X receptor (rPXR) activation by small molecules, qHTS assay (AID 1346983); settings: rPXR luciferase reporter cells, One-Glo luminescence, 24 h; max activation: hits give high values; also: nearly all actives have a fitted effect of over 20% in size
Method in brief: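 Cell-based rPXR luciferase reporter assay, 2,000 cells per well, rested 5hr at 37 C before compound addition in DMSO, then 24 hr at 37 C. One-Glo reagent was added and luminescence read after 30 min at room temperature.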

[20] = biological target: Nuclear receptor subfamily 1 group I member 2 (Homo sapiens) (UniProt O75469); assay: CYP3A4 induction through human pregnane X receptor (PXR) by small molecules, qHTS assay (AID 1346984); also: nearly all actives have a fitted effect of over 40% in size
Method in brief: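 Readings come from a luciferase reporter: DPX-2 cells, which are HepG2 cotransfected with PXR and a CYP3A4-promoter construct, were exposed to test compounds for 24 h at 37C before One-Glo detection.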

Thyrotropin receptor (Homo sapiens), sequence (P16473 whole entry, looked up): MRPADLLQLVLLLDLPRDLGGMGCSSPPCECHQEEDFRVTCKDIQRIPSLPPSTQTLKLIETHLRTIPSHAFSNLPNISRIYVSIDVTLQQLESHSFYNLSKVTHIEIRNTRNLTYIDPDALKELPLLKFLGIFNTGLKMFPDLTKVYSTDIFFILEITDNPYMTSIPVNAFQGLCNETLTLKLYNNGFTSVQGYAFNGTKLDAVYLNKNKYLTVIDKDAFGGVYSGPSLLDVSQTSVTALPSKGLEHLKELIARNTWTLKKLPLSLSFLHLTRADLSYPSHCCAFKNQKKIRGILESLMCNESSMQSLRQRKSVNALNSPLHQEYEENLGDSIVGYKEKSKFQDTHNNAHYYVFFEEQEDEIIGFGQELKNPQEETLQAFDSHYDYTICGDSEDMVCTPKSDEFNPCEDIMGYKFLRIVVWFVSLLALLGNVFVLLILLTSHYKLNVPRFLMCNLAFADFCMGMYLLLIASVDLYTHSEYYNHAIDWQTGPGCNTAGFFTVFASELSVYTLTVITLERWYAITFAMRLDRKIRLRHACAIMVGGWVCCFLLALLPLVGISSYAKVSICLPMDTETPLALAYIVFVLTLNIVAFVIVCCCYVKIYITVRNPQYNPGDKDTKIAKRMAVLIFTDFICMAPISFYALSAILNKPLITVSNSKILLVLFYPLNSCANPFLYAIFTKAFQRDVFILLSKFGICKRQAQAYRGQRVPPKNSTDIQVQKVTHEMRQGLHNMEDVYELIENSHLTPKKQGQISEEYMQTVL
Cytochrome P450 2D6 (Homo sapiens), sequence (P10635 whole entry, looked up): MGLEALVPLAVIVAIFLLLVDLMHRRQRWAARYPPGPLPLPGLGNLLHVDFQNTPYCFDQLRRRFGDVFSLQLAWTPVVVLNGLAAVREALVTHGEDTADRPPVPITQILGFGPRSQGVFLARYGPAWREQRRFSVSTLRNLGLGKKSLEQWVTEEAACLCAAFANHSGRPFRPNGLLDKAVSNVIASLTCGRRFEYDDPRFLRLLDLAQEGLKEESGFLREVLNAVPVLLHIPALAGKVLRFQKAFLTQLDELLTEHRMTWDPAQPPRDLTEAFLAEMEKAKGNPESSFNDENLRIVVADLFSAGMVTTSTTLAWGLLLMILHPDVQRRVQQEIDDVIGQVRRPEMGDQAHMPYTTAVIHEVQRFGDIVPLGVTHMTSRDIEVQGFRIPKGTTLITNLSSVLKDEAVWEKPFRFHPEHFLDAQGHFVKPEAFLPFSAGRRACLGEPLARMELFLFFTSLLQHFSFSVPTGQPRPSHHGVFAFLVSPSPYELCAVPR
Nuclear receptor subfamily 1 group I member 2 (Homo sapiens), sequence (O75469 whole entry, looked up): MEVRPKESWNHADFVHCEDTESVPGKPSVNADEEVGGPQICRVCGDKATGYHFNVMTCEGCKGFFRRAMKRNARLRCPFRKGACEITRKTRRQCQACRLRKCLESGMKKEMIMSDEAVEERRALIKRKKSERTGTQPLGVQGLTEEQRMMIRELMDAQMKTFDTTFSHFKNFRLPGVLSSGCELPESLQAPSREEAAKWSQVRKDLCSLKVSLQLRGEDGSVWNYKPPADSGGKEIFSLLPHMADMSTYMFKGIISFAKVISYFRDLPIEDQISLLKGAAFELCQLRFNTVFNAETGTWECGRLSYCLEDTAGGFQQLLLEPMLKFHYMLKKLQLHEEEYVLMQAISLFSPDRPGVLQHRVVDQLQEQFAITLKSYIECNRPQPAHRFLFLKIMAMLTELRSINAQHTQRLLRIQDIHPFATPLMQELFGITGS
Thyrotropin-releasing hormone receptor (Homo sapiens), sequence (P34981 whole entry, looked up): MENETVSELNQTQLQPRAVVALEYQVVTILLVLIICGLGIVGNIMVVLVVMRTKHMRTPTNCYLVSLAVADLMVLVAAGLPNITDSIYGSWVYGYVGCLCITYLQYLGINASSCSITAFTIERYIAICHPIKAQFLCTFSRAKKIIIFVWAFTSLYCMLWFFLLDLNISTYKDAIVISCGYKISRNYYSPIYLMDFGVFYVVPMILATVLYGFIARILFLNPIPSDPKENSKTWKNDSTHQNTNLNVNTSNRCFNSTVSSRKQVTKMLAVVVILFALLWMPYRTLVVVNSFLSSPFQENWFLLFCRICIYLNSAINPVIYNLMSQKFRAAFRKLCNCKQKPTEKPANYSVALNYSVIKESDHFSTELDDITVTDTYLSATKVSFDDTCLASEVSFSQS
Progesterone receptor (Homo sapiens), sequence (P06401 whole entry, looked up): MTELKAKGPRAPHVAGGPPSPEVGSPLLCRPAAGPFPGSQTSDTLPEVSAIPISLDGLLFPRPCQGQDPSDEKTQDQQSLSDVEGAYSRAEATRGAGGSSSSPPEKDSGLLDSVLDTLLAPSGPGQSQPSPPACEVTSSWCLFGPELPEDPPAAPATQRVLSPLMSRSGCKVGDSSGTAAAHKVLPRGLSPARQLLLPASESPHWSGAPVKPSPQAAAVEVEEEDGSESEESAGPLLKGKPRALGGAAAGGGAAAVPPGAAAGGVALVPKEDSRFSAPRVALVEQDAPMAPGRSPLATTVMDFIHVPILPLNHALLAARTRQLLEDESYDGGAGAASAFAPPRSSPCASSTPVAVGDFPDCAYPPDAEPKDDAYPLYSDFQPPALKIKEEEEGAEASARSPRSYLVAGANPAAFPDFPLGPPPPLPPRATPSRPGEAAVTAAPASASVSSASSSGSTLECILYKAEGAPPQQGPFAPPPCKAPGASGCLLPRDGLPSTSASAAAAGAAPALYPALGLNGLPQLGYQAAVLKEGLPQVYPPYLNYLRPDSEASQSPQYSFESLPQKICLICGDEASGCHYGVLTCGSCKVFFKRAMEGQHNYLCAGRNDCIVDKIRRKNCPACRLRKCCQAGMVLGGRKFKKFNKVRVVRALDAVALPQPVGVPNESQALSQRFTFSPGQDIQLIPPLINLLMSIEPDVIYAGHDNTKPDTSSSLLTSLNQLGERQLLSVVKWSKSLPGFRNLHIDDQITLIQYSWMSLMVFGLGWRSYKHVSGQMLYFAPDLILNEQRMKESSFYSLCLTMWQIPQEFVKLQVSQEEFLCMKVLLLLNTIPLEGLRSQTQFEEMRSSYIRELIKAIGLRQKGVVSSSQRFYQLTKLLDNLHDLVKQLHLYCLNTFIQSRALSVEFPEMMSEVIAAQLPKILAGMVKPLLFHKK
Nuclear receptor subfamily 1 group I member 2 (Rattus norvegicus), sequence (Q9R1A7 whole entry, looked up): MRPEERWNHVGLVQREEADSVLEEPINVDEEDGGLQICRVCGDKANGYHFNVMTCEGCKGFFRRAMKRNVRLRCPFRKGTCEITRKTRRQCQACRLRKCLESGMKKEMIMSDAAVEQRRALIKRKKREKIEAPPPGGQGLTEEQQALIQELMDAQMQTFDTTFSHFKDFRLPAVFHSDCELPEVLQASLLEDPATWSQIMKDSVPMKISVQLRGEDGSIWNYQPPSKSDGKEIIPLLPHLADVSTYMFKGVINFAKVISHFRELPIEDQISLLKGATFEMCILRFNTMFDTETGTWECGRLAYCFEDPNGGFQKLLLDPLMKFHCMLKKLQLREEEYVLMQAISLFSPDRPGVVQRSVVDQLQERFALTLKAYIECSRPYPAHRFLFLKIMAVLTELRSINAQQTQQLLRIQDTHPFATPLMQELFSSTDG

SMILES	Potency [1]	Potency [2]	Potency [3]	Potency [4]	Potency [5]	Potency [6]	outcome [7]	Potency [8]	Potency [9]	outcome [10]	outcome [11]	Potency [12]	outcome [13]	Potency [14]	Potency [15]	Potency [16]	Potency [17]	Potency [18]	max activation [19] [%]	Potency [20]
O=C(CCS)OCC(COC(=O)CCS)(COC(=O)CCS)COC(=O)CCS	inactive	inactive	inactive	inactive	inactive	inactive	inactive	inactive	inactive	inactive	inactive	inactive	inactive	inactive	inactive	inactive	–	–	–	–
CCCCCc1ccco1	inactive	inactive	inactive	inactive	inactive	inactive	inactive	inactive	inactive	inactive	inactive	inactive	inactive	inactive	–	–	inactive	–	–	–
CCN(CC)CCOC(=O)C(c1ccccc1)c1ccccc1	inactive	inactive	inactive	inactive	inactive	inactive	inactive	inactive	inactive	inactive	inactive	inactive	inactive	inactive	inactive	2.75 µM (active)	–	inactive	0.131	inactive
CCSC(=O)N(CC)CC	inactive	inactive	inactive	inactive	inactive	inactive	inactive	inactive	inactive	inactive	inactive	inactive	inactive	inactive	inactive	inactive	inactive	inactive	–	–
C=CCOC(=O)COCCC(C)C	inactive	inactive	inactive	inactive	inactive	inactive	inactive	inactive	inactive	inactive	inactive	inactive	–	inactive	inactive	–	–	–	–	–
CC(C)(C)S	inactive	inactive	inactive	inactive	inactive	inactive	inactive	inactive	inactive	inactive	inactive	inactive	inactive	inactive	inactive	7.34 µM (active)	inactive	inactive	–	–
CC(C)CC(O)CC(C)C	inactive	inactive	inactive	inactive	inactive	inactive	inactive	inactive	inactive	inactive	inactive	inactive	inactive	inactive	inactive	inactive	–	inactive	–	–
FC(F)(F)C(F)(F)C(F)(F)C(F)(F)CCI	inactive	inactive	inactive	inactive	inactive	inactive	inactive	inactive	inactive	inactive	inactive	inactive	inactive	inactive	inactive	inactive	inactive	inactive	–	–
